PubChem BioAssay AID1159580 (chemical genetic matrix, 2015)
About 2,000 (36%) of roughly 5,500 compounds were called active. Another 18% or so got no clear call; they are omitted. No stated cut-off is given here; in the data, active means normalized growth mostly below about 0.91 (no sharp cut-off); inconclusive means no clear call, values can overlap the other calls; inactive means mostly above about 0.92. Some of the results follow.

Assay: chemical genetic growth profiling, strain panel (AID 1159580);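 further: tested at 20 µM; growth read once vehicle control cultures reached saturation at 30 °C; 1 = growth at the plate median or of vehicle wells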
Conditions: S. cerevisiae deletion strains, growth OD

Measured: normalized growth

CC(N)[C@H](O)c1ccc(O)c(O)c1 (some centres undefined)
inactive: locus YAL013W, strain DEP1, stronger effect = lower value 0.998 | locus YAL040C, strain CLN3, stronger effect = lower value 1.05 | locus YCL061C, strain MRC1 (second series), stronger effect = lower value 0.993 | locus YDR150W, strain NUM1, stronger effect = lower value 0.995 | locus YDR363W, strain ESC2, stronger effect = lower value 0.989 | locus YER002W, strain NOP16, stronger effect = lower value 1 | locus YJR075W, strain HOC1, stronger effect = lower value 0.983 | locus YNL153C, strain GIM3, stronger effect = lower value 0.986 | locus YNL175C, strain NOP13, stronger effect = lower value 1.01 | locus YNL197C, strain WHI3, stronger effect = lower value 1.01 | locus YNL224C, strain SQS1, stronger effect = lower value 0.992 | locus YNL322C, strain KRE1, stronger effect = lower value 1.01 | locus YOR083W, strain WHI5 (second series), stronger effect = lower value 0.988 | locus YPL055C, strain LGE1, stronger effect = lower value 1
